Assay outcomes as filed in PubChem BioAssay.
Rows were chosen to be rich in hits. Some 18% of all compounds tested hit in one or more screens of this group.
PLK1 PBD inh = PLK1 (human) polo-box domain binding inhibition; Potency, µM, for the others: max response, negative = inhibition, usual class: inhibitors; P53350; 2.8% of 360,000 active; Plk1 PBD binding of FITC phosphopeptide, fluorescence polarization; also: series mostly up to about 57 µM; nearly all actives have a fitted effect of over 65% in size
GCN5L2 inh = GCN5L2 (KAT2A) acetyltransferase inhibition | 0.21% of 390,000 active | Potency, µM (titrated, usually from 58.9 µM), inactives show top-dose activity change, negative = inhibition, hits mostly inhibitors | AID 504327 | GCN5L2 HAT assay, ThioGlo1 CoA-SH fluorescence
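Fluorescence readout, Ex340nm/Em540nm: ThioGlo1 (50uM final) reacts with free CoA thiol released as 20nM GCN5L2 acetylates H3(1-25) peptide (75uM) using acetyl-CoA (70uM). Compound and enzyme sat 15 min beforehand; 20 min room-temperature reaction.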
TDP1 block = inhibitors of human tyrosyl-DNA phosphodiesterase TDP1. AID 485290. recombinant TDP1, AlphaScreen DNA substrate cleavage. 0.28% of 350,000 active. Q9NUW8. Potency, µM (doses to about 130 µM), inactives show at the top dose activity change, negative = inhibition, hits mostly inhibitors; also: nearly all actives have a fitted effect of over 40% in size
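E. coli-derived human Tdp1, 1 nM final. Cpd preinc 15 min RT; substrate 15 nM final, 5 min RT; AS bead mix 10 ug/ml final, 10 min RT. Signal loss = tyrosine-FITC cleavage. No-enzyme wells = max signal.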
DT40 TDP1 CPT = growth inhibition of DT40 Tdp1-/-;hTDP1 cells with camptothecin (screen for TDP1 inhibitors); chicken DT40 Tdp1-/-;hTDP1 cells + 20 nM CPT, ATP luminescence, 48 h; Potency, µM (highest dose often 46.2 µM), inactives show at the highest dose activity change, negative = growth inhibition, hits mostly inhibitors; 12% of 420,000 active; also: nearly all actives have a fitted effect of over 55% in size
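Chicken DT40 Tdp1-/- cells complemented with human TDP1, 400 cells/well, exposed to compounds plus 20 nM camptothecin for at least 48 h at 37 C; viability read as ATP content by CellTiter-Glo luminescence.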
DT40 TDP1 no CPT = qHTS for Inhibitors of human tyrosyl-DNA phosphodiesterase 1 (TDP1): qHTS in cells in absence of CPT. 15% of 420,000 active. DT40 Tdp1-/- hTDP1 cells, no CPT, ATP luminescence, 48 h. Potency, µM (top dose mostly 46.2 µM), without a hit: at the top dose activity change, negative = growth inhibition, hits mostly inhibitors; also: nearly all actives have a fitted effect of over 55% in size
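Compound effects on proliferation are scored in DT40 Tdp1-/-;hTDP1 cells in the absence of CPT. ATP levels (CellTiter-Glo luminescence) are recorded after a ≥48 hr, 37 °C incubation.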
VDR inhibitor = blocks the human vitamin D receptor | P11473 | VDR-SRC2-3 peptide fluorescence polarization, 2 h | Potency, µM, without a hit: max response, negative = inhibition, most hits filed as inhibitors | 0.93% of 400,000 active
Target sequence (P11473 whole entry, looked up): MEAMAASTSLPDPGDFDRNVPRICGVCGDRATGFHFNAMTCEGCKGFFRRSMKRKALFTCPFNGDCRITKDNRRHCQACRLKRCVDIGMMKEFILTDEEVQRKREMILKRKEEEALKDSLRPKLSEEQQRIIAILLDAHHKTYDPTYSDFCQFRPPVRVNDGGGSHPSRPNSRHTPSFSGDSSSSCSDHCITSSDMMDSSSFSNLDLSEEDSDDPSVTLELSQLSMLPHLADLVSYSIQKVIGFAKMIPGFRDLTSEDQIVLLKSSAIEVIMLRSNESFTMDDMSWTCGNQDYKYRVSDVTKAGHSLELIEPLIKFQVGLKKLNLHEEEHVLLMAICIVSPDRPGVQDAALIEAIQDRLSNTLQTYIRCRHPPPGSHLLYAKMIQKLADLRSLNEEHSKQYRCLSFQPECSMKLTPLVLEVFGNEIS
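Signal is fluorescence polarization, reporting how far test compounds block the interaction of VDR with the SRC2-3 coregulator peptide after a 2 h room-temperature incubation.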
Numbers without * were called inactive; ? = inconclusive; / = no result given; [ ] = another dose, or the depositor's remark. Calls follow the shape of the dose curve; as a rule, active = well fitted curve in the direction sought with a large enough effect; inconclusive = small, poorly fitted or top-dose-only effect, or another doubt; inactive = no such curve, though single readings can be large; an effect the other way counts as inactive or inconclusive. % is scaled to controls: 0 for no effect and ±100 for the full control effect; potency is read from the fitted curve at half-maximal effect.

SMILES | PLK1 PBD inh | GCN5L2 inh | TDP1 block | DT40 TDP1 CPT | DT40 TDP1 no CPT | VDR inhibitor
COc1ccc(-c2cc(C(F)(F)F)nc(NCc3ccco3)n2)cc1OC | 1% | 22µM* | 6% | 5% | -27% | -11%
CCOC(=O)C1CCN(C(=O)Nc2cc(Cl)cc(Cl)c2)CC1 | -3% | 12% | / | 18µM* | ? | 9%
CCN(CC)S(=O)(=O)c1ccc(N2CCOCC2)c(NC(=O)c2cc3ccccc3o2)c1 | -1% | / | / | ? | ? | /
Fc1ccc2cnc(-c3ccccc3)c(-c3ccc(C(F)(F)F)cc3)c2c1 | -5% | -7% | -10% | ? | 18µM* | -13%
COc1cccc(CNc2nc3cc(-c4ccc(F)cc4)sc3c(=O)n2C)c1OC | -2% | / | / | 26µM* | 16µM* | /
CNc1ccc(Cl)cc1S(=O)(=O)c1ccccc1[N+](=O)[O-] | -15% | / | / | -58% | 15µM* | /
O=C(NC1CCCCC1)C(=S)NC1CCCCC1 | / | -3% | 6% | / | / | /
O=C(N/N=C/c1ccc[nH]1)c1cc2ccccc2cc1O | -5% | -4% | 7%[0.0935 µM] | ? | ? | -10%
Cc1cc(-c2n[nH]c(=S)n2/N=C/C(Cl)=C/c2ccccc2)n[nH]1 | ? | -10% | 11% | 15µM* | 13µM* | ?
Cc1ccc(N2CC3=C(C2=O)C(c2ccc(Br)cc2)NC(=O)N3C)cc1 (stereo not given) | / | -3% | 7% | ? | ? | 4%
CCCCC1CN2CCc3c([nH]c4ccccc34)C2(C)C1 (stereo not given) | -11% | 3% | / | ? | 18µM* | 5%
COc1ccc(C(=O)C2CCN(C(=S)NCCc3ccc(OC)c(OC)c3)CC2)cc1 | -1% | ? | 6% | 16µM* | 12µM* | -3%
COc1ccc(CNc2nc3ccccc3n2C(C)C)cc1 | -2% | 2% | / | -7% | 2% | ?
Nc1ccc2c(c1)OC1(CCCC1)O2 | -19% | 15% | 7% | -8% | -29% | 79µM*
CN1CCCN(c2cc(-c3ccc4ccccc4c3)nc3ccnn23)CC1 | -6% | / | / | 21µM* | 21µM* | /
COc1ccc2cc(C3CC(c4ccco4)=NN3S(=O)(=O)c3ccccc3)c(Cl)nc2c1 (stereo not given) | 1% | -9% | 0% | ? | 15µM* | -22%
CCCCc1nc(NCCNC(=O)c2ccco2)c(C#N)c2c1CSC(C)(C)C2 | -24% | -38% | -1% | 29µM* | 23µM* | ?
COc1ccc(OC)c(S(=O)(=O)NCc2cccnc2)c1 | -16% | -1% | 2% | -1% | -5% | -20%
CC(=O)C(C(c1ccccc1)N1CCCc2ccccc21)N1CCOCC1 (stereo not given) | -1% | / | / | ? | ? | -2%
CCOC(=O)N1CCc2c(sc3c2c(=O)n(Cc2ccccc2)c(=O)n3Cc2ccccc2F)C1 | -5% | -6% | -1% | ? | ? | 22%
Cc1ccc(Cl)c(NC(=O)CN2CCNC(=O)C2)c1Cl | -4% | -8% | 0% | 5% | ? | -18%
COc1cc(/C=N/Nc2ccccc2)ccc1OC(=O)c1cccs1 | 4% | -4% | 7% | -7% | -2% | -10%
c1csc(-c2nc(NCC3CCCO3)c3ccccc3n2)c1 (stereo not given) | 4% | -2% | 0%[96 µM] | ? | ? | -19%
CC(C)n1nc(C(=O)Nc2cccc(S(=O)(=O)N3CCOCC3)c2)c2ccccc2c1=O | -13% | -6% | 2% | 21µM* | ? | -9%
CCOc1ccc(NC(=O)Cn2c(=O)oc3cc(S(=O)(=O)N4CCC(C)CC4)ccc32)cc1 | / | -2% | 1% | 9.2µM* | 8.2µM* | -8%
SMILES | PLK1 PBD inh | GCN5L2 inh | TDP1 block | DT40 TDP1 CPT | DT40 TDP1 no CPT | VDR inhibitor
c1ccc(-n2cnnc2SCc2cn3cccnc3n2)cc1 | -9% | -17% | 5% | -2% | -2% | -2%
CCCCCN(C(=O)CCC(=O)OC(C)C(=O)c1ccccc1)c1c(N)n(CCCC)c(=O)[nH]c1=O (stereo not given) | -3% | -1% | -7% | -16% | -3% | -14%
CNC(=O)C1Cc2c(-c3ccccc3Oc3ccccc3)ccnc2O1 (stereo not given) | -12% | / | / | ? | -27% | /
CCC(CC)C(=O)N(C)c1c(C)nc2c(OCC(=O)C(C)(C)C)cccn12 | -11% | / | / | -20% | ? | /
COc1ccccc1NC(=O)CSc1nc2n[nH]c(C)c2c(=N)n1-c1ccccc1Cl | -5% | -13% | 5% | 23µM* | 26µM* | -1%
Cc1cc(C)cc(OCC(=O)Nc2nc(-c3ccccn3)cs2)c1 | ? | -2% | 0% | ? | ? | -19%
BrC(=C\c1ccccc1)/C=N/n1cnnc1 | -6% | -2% | -2% | 0.29µM* | 0.58µM* | -5%
COc1ccc(C(=O)Nc2ccc(CN3CCOCC3)cc2)cc1Br | -9% | -16% | / | -2% | -3% | 3%
CN(C)C(CNC(=S)Nc1ccc(F)cc1)c1cccnc1 (stereo not given) | -18% | -1% | -8% | 0% | -17% | 0%
Cc1cc(C(C)(C)C)oc1C(=O)N(CC(=O)NC1CCCC1)Cc1ccccc1 | 1% | -1% | 3% | 15µM* | 13µM* | 13%
O=C(/C=C/C=C/c1ccccc1)CC1(O)C(=O)N(CCc2ccccc2)c2ccccc21 (stereo not given) | -2% | -2% | 4% | 21µM* | 18µM* | -13%
CC[C@@H]1CC=C[C@H]2[C@H]1C(=O)N(Cc1ccccc1)[C@H]2c1ccoc1 | ? | -7% | 2% | 16µM* | 15µM* | ?
CCN(CC(=O)Nc1ccccc1C(F)(F)F)C(=O)CCc1nc2sc3c(c2c(=O)[nH]1)CCCC3 | -15% | -8% | / | ? | 16µM* | -11%
CN(Cc1nc2ccccc2c(=O)[nH]1)C(=O)c1cc(C2CC2)nn1-c1ccccc1 | 3% | -3% | 2% | 13µM* | ? | -21%
CC1=C(C#N)C(C(F)(F)F)(C(F)(F)F)N=C(c2ccco2)N1 | -9% | -5% | 4% | ? | 16µM* | -3%
NS(=O)(=O)c1ccc(CCNCc2cc(Br)ccc2OCc2ccccc2F)cc1 | -25% | -6% | 3% | 5.8µM* | 4.1µM* | 9%
